Vif imaging – HIV Vif self-association inhibitors, primary screen, imaging, HEK293T, single point. HEK293T cells, Vif self-association by quenched fluorescence, 24 h. inhibition, % at 7.49 µM. hit rate 0.35% among 340,000; in the data active = inhibition above about 50%, passing the limit was not always enough; inconclusive = no clear call, values can overlap the other calls; inactive = below about 31%
esBAF inh – Bmi1 luciferase reporter increase in mESCs, primary screen, esBAF inhibitor project, mouse ES cells, Bmi1 luciferase knock-in, single point | AID 602393, 2012 | 24 h; 100% = twice the neutral-well signal | reporter increase, % at 12.5 µM | hit rate 2% among 350,000; in the data active = activation above about 40%; inconclusive = no clear call, values can overlap the other calls;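 note: 0% = median of the plate's neutral control wells and 100% = double that signal; a rise in the Bmi1 reporter signal indicates esBAF inhibition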
HSF1 activator – HSF-1 activators, primary screen, NIH3T3-HGL cells, MG132 stress, luminescence, single point; NIH3T3-HGL HSF-1 luciferase reporter, 8 h; 100% = twice DMSO control signal; activation, % at 9 µM; hit rate 1.7% among 300,000; AID 504408, 2011;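 active = mean replicate activation of at least 50% with a set share of replicates each reaching 50%; inconclusive = only one of those two conditions met; inactive = mean below 50% and too few replicates reaching it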;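 note: 0% = median of the neutral control wells and 100% = twice that signal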
HSF1 inh – HSF1 inhibitors in luciferase reporter cells, primary screen, cell-based, NIH3T3, luminescence | NIH3T3-HGL HSE-luciferase, MG132-induced, luminescence 8 h; active compounds read low | activity change, negative = inhibition, % at 7.5 µM (by protocol) | hit rate 0.77% among 300,000 | AID 2098, 2009;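 active = more than half of replicate wells show activity change below -50%, luminescence cut by over half; inconclusive = some wells, but at most half, below -50%; inactive = no replicate well below -50%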;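 note: luciferase reports HSF-1 transcriptional activity via heat shock element; 0% = median of DMSO wells and -100% = zero luminescence signal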
* marks the source's active call; other numbers are inactive results; ? = inconclusive; / = no result given. Shown are actives, neighbours in structure and some others; about 3.4% of the full set was active somewhere.

SMILES	Vif imaging	esBAF inh	HSF1 activator	HSF1 inh
Clc1ccccc1CSc1cnnc2ccccc12	13	45*	/	/
O=C(/C=C/c1ccc(Cl)c([N+](=O)[O-])c1)Nc1cccc(NC(=O)c2ccco2)c1	0	12	3	0
COC(=O)c1cn[nH]c1NC(=S)Nc1ccc(Cl)c(Cl)c1	-18	1	-67	-60*
CCc1cc(/C(Cc2ccc3ccccc3n2)=N\O)c(O)cc1O	-2	50*	7	7
CCCN(CC1CC1)c1nc(N)c(C#N)c(CC#N)c1C#N	6	-10	72*	83
Cc1ccc(-c2ccc(C(=O)Nc3ccccc3)o2)c2ccccc12	-4	33	8	3
C=CCNc1cc(C)oc(=O)c1C(=O)CCC	3	-4	-72	-68*
C[C@@H]1CCCCO[C@@H](CN(C)C)[C@H](C)CN([C@@H](C)CO)C(=O)c2cc(NC(=O)Nc3ccc(C(F)(F)F)cc3)ccc2O1	/	3	/	/
CCC(C)(C)C1CCc2[nH]nc(C(=O)NN)c2C1 (centres undefined)	4	/	-10	-10
Clc1ccc(-n2nnc(-c3nccs3)n2)cc1Cl	3	6	19	15
COC(=O)C[C@@H]1CC[C@H]2[C@H](COc3ccc(NC(=O)c4ccc(F)c(F)c4)cc3C(=O)N2C)O1	/	7	/	/
COc1ccc(CN(C(=O)c2cc3ccccc3oc2=O)C2CCCC2)cc1	-2	/	10	10
CNC(=O)COc1ccc(C=O)cc1OC	-1	/	10	3
O=C(C1CCOCC1)N1C[C@H]2[C@@H](c3ccccc31)[C@@H](CO)N2C(=O)Cc1ccccn1	/	2	/	/
Clc1ccc(N=C2SCC3CCCCN23)cc1 (centres undefined)	14	53*	20	14
O=C1c2cccc3c([N+](=O)[O-])ccc(c23)C(=O)N1c1ccc(Cl)cn1	-2	-2	38	47
COC(=O)c1ccc(N2CCCCC2)c(N)c1	15	58*	40	8
Cc1noc(C)c1NC(=O)N[C@H]1C=C[C@@H](CC(=O)N2CCCCC2)O[C@@H]1CO	/	-3	/	/
COc1ccc(NC(=O)C(Sc2nnc(-c3ccncc3)n2-c2ccccc2C)c2ccccc2)cc1Cl (centres undefined)	-3	/	53*	17
Cc1ncc(C(=O)O)c(C(=O)O)c1N	62*	3	17	2
CSCc1ccc(C(=O)NCc2ccc(C)cc2)cc1	-1	26	-10	0
Cc1cc(C(=O)COC(=O)c2ccc(N)c([N+](=O)[O-])c2)c(C)n1-c1ccc2c(c1)OCO2	-7	11	/	/
Cc1c(N(C)S(=O)(=O)c2cccc(C(=O)NC(C)C)c2)c(=O)n(-c2ccccc2)n1C	15	/	62*	23
O=C(CSc1ccccn1)Nc1ccc2ccccc2c1	/	/	?	13
Cc1noc(C)c1S(=O)(=O)Nc1ccc2c(c1)C(=O)N([C@@H](C)CO)C[C@@H](C)[C@H](CN(C)C(=O)Cc1ccccc1)OCCCC[C@H](C)O2	/	0	/	/
SMILES	Vif imaging	esBAF inh	HSF1 activator	HSF1 inh
Cn1cc(C(=O)N/N=C/C(Br)=C\c2ccccc2)ccc1=O	/	6	87*	65
O=C(CCCOc1ccc(Br)cc1)NNC(=O)c1ccncc1	67*	/	-10	-5
CC(C)(C)n1cnc2cc(NCc3cccs3)ccc21	-3	52*	22	6
Cc1ccc(NC(=O)c2ccc([N+](=O)[O-])o2)c(C)c1	11	3	44	22
CC(C)(C)C(=O)Nc1nc(-c2ccc3c(c2)OCO3)cs1	0	/	54*	18
CC(=O)/C(=C/c1ccc(N(C)C)cc1)C(=O)c1ccccc1	1	/	81*	42
O=C1CCn2nc(-c3ccc(Cl)cc3)cc2N1	-6	48*	5	14
Cc1noc(C)c1NC(=O)N(C)C[C@@H]1Oc2ccc(NC(=O)CCN3CCOCC3)cc2C(=O)N([C@@H](C)CO)C[C@H]1C	/	0	/	/
COc1ccc(-c2noc(CCCCC(=O)N3CCN(c4cc(C)ccc4C)CC3)n2)cc1	/	-74	/	/
C[C@@H]1CCCCO[C@@H](CN(C)Cc2ccc(C(F)(F)F)cc2)[C@H](C)CN([C@@H](C)CO)C(=O)c2cc(NC(=O)NC3CCCCC3)ccc2O1	/	11	/	/
COc1ccc(C(=O)c2c3ccc(OC)cc3[n+]([O-])n2Cc2ccc(C(N)=O)cc2)cc1	-12	61*	/	/
NC(=N\N=Cc1ccccc1)/C(N)=N/N=Cc1ccccc1	?	50*	/	/
O=S(=O)(NCCSc1nnnn1-c1ccccc1)c1cccs1	-14	53*	14	12
O=C(NCCc1ccc(F)cc1)c1cccc(NC(=O)c2ccccc2)c1	-2	65*	16	28
O=C(Nc1ccc(NC(=O)c2cccs2)cc1)c1ccccc1	0	48*	29	7
Cc1ccc(S(=O)(=O)N2CCN(C(=O)c3cc4c(C)nn(-c5ccccc5)c4s3)CC2)cc1	-12	-2	-3	2
Cc1ccc(S(=O)(=O)Nc2ccc3c(c2)CC(=O)N([C@@H](C)CO)C[C@@H](C)[C@@H](CN(C)S(=O)(=O)c2ccc(F)cc2)O3)cc1	/	-4	/	/
O=C(Nc1ccccc1F)c1ccc(CSc2ncccn2)cc1	8	62*	10	0
CCn1nc(C)cc1-c1nnc(Sc2ncc([N+](=O)[O-])s2)n1C	6	-2	122*	80
Cc1ccc(-c2nc(N3CCN(C)CC3)c3ccccc3n2)cc1	-3	-13	-7	-5
CCOc1ccc(NC(=O)c2ccccc2SC)cc1	8	46*	19	15
CC(C)NC(=O)Nc1ccc2c(c1)C(=O)N([C@H](C)CO)C[C@H](C)[C@@H](CN(C)S(C)(=O)=O)OCCCC[C@H](C)O2	/	-3	/	/
COc1cc(/C=N/NC(=O)Cn2nc([N+](=O)[O-])cc2C)cc(Br)c1OCc1ccccc1	16	-4	40	8
CSCCC(NS(=O)(=O)c1cccs1)C(=O)NCc1ccccc1 (centres undefined)	5	/	-57	-52*
COc1ccc(NC(=O)C2C3C=CC(C3)C2C(=O)O)cc1 (centres undefined)	-2	/	-5	-8
SMILES	Vif imaging	esBAF inh	HSF1 activator	HSF1 inh
CCN(CC)S(=O)(=O)c1ccc(N2CCOCC2)c(NC(=O)c2ccccc2F)c1	12	/	-1	1
COCCCN(Cc1ccco1)C(=O)CSc1nc2ncccc2[nH]1	-5	-1	-64	-55*
COC(=O)Nc1sc2c(c1C(N)=O)CCC(C)C2 (centres undefined)	-4	/	3	-6
COc1ccc(-c2nc3ccccc3n2OCC(=O)O)cc1	1	25	32	26
COc1ccc(C(=O)COC(=O)c2ccco2)cc1	-25	49*	19	11
CCOc1ccc(C(=S)N2CCCC2)cc1OC	0	/	-19	0
Cc1ccc(NC(=O)NC(=S)NC(=O)c2ccccc2)cc1	-1	/	54*	23
CCC(=O)Nc1nc(-c2ccc3c(c2)OCCO3)cs1	14	?	46	28

Screening results (PubChem BioAssay)
